Compound activity as filed in PubChem.
MEP2-GFP yeast – modulators of MEP2-GFP levels in yeast, primary screen, S. cerevisiae, multiplex flow cytometry, MLPCN library. S. cerevisiae MEP2-GFP strain, 3 h; 100% = DMSO control level. GFP response vs DMSO, % at 10 µM. hit rate 0.51% among 330,000. AID 2016, 2009;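 active = GFP response versus DMSO above a set limit, roughly screen mean plus 3 SD, cut at about 180% in these data; inconclusive = fewer than 70 cells counted for a yeast strain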;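 also: median GFP fluorescence of the barcode-gated MEP2-GFP cells per well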
RPL19A-GFP yeast – RPL19A-GFP expression modulators in yeast, primary screen, cell-based, S. cerevisiae, multiplex flow cytometry, MLPCN; hit rate 0.3% among 330,000; AID 2025, 2009; S. cerevisiae RPL19A-GFP strain, 3 h; stronger effect = lower value; percent response vs DMSO, % at 10 µM;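 active = percent response vs DMSO below 50%; inconclusive = fewer than 70 events counted for the yeast strain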;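 also: median channel GFP fluorescence of the barcoded RPL19A-GFP strain; ratio of sample median GFP to plate DMSO average so 100% = DMSO; lower means less RPL19A-GFP as with rapamycin TOR inhibition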
LAP4 TOR yeast – modulators of LAP4-GFP expression in yeast, primary screen, S. cerevisiae, multiplex flow cytometry, MLPCN library. 3 h; median GFP as percent of DMSO wells. GFP response vs DMSO, % at 10 µM. hit rate 0.34% among 320,000. AID 2023, 2009;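 active = GFP response vs DMSO above a set limit, about the screen mean plus 3 SD, cut at about 150% in these data; inconclusive = under 70 cell events counted for the yeast strain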
AGP1-GFP MLPCN – modulators of AGP1-GFP expression in yeast TOR pathway, primary screen, cell-based, multiplex flow cytometry, S. cerevisiae, MLPCN library | 3 h; GFP as percent of DMSO wells | GFP response vs DMSO, % at 10 µM | AID 2066, 2009 | hit rate 0.02% among 320,000;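 active = GFP response relative to DMSO above a set limit, near screen average plus 3 SD, cut at about 150% in these data; inconclusive = fewer than 70 cells counted for the yeast strain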;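 also: median GFP channel fluorescence of the gated AGP1 strain per well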
CIT2-GFP yeast – modulators of CIT2-GFP expression in yeast, primary screen, S. cerevisiae, GFP fusion, multiplex flow cytometry, MLPCN library | S. cerevisiae CIT2-GFP strain, 3 h; 100 means same as DMSO wells | AID 2029, 2009 | GFP response vs DMSO, % at 10 µM | hit rate 0.065% among 320,000;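 active = GFP response relative to DMSO above a set limit, near the screen mean plus 3 SD, cut at about 150% in these data; inconclusive = Fewer than 70 cells measured for a yeast strain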;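 also: ratio of well median GFP fluorescence to mean of DMSO wells on the plate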
LAP4-GFP pick2 – LAP4-GFP expression modulators in yeast, confirmation, cell-based, second cherry pick, flow cytometry; shares compounds with LAP4 TOR yeast; S. cerevisiae LAP4-GFP strain, 3 h; GFP response vs DMSO, % at 10 µM; hit rate 20% among 590;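 active = GFP signal as percent of the solvent control above about 150%, meaning raised reporter expression, limit read from the data; inconclusive = fewer than 70 cells counted in the well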;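 also: ratio of well median GFP fluorescence to plate DMSO mean so 100% = DMSO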
MEP2 cherry2 – modulators of MEP2-GFP levels in yeast, confirmation, S. cerevisiae, flow cytometry GFP, second cherry picks; shares compounds with LAP4 TOR yeast; S. cerevisiae MEP2-GFP strain, 3 h; GFP response vs DMSO, % at 10 µM; hit rate 10% among 590; AID 2622, 2010;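 active = GFP signal above 150% of the solvent control wells, that is a rise of more than half; inconclusive = fewer than 70 yeast cells counted in the well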;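 also: median channel GFP fluorescence of all gated yeast cells per well; ratio of median GFP to plate DMSO average so 100% = DMSO level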
RPL19A GFP CP2 – RPL19A-GFP modulators in TOR pathway yeast, confirmation, cell-based, S. cerevisiae, flow cytometry, second cherry pick. shares compounds with LAP4 TOR yeast. S. cerevisiae RPL19A-GFP strain, 3 h; stronger effect = lower value; 100% means same as DMSO wells. GFP response vs DMSO, % at 10 µM. hit rate 3% among 590. AID 2623, 2010;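 active = under 65% GFP response relative to DMSO; inconclusive = yeast strain with under 70 measured events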;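 also: median GFP channel fluorescence per well over the all cells gate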
CIT2 GFP CP2 – modulators of CIT2-GFP expression in yeast, confirmation, flow cytometry, second cherry pick, single plex; shares compounds with LAP4 TOR yeast; S. cerevisiae CIT2-GFP strain, 3 h; DMSO control wells read 100%; AID 2624, 2010; hit rate 8% among 590; GFP response vs DMSO, % at 10 µM;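 active = GFP response vs DMSO above about 150%, limit read from the data; inconclusive = fewer than 70 events counted for a yeast strain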;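 also: median green fluorescence per well over all gated yeast cells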
AGP1 GFP CP2 – AGP1-GFP expression modulators, hit retest, confirmation, cell-based, flow cytometry, S. cerevisiae, cherry pick set 2. shares compounds with LAP4 TOR yeast. S. cerevisiae AGP1-GFP strain, 3 h. percent response vs DMSO, % at 10 µM. 590 tested, under 10 active. AID 2643, 2010;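 active = over 150 percent of DMSO response; inconclusive = yeast strain measured with under 70 events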;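 also: median GFP channel fluorescence over all cells without mother daughter split; sample median GFP divided by mean DMSO control so 100% equals DMSO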
Yeast autofluor – compound autofluorescence in yeast s288c, dose response, artefact control for yeast TOR pathway GFP screen, s288c strain. shares compounds with LAP4 TOR yeast. AID 2757, 2010. fluorescence change (kMESF span) at 33 µM. S. cerevisiae s288c, 520 nm autofluorescence, flow cytometry, 3 h; stronger effect = higher value; zero means same as solvent-only cells. 610 tested, under 10 active;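 active = fluorescence span over the dose series, or activity score, above about 33, limit read from the data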
* marks the source's active call; other numbers are inactive results; ? = inconclusive; . = no result given; + = active, no number. This is a sample that favours compounds with a hit; in the whole collection about 0.93% have one here.

SMILES	MEP2-GFP yeast	RPL19A-GFP yeast	LAP4 TOR yeast	AGP1-GFP MLPCN	CIT2-GFP yeast	LAP4-GFP pick2	MEP2 cherry2	RPL19A GFP CP2	CIT2 GFP CP2	AGP1 GFP CP2	Yeast autofluor
O=C(OCC(=O)N1CCN(C(=O)c2ccco2)CC1)c1cc(-c2ccccc2)nc2ccccc12	202.5*	69.6	163.1*	137.4	119.6	144.3	214.8*	77.0	129.3	128.1	0.1
CCCCS(=O)(=O)/C=C\C=C/S(=O)(=O)CCCC	108.8	99.0	172.6*	85.2	77.3	214.4*	126.5	93.7	143.6	99.8	1
CCCN(CC1CC1)c1nc(C)nc(Nc2c(Cl)cc(Cl)cc2Cl)c1Cl	97.9	103.2	109.6	101.6	98.5	.	.	.	.	.	.
CNC(=O)c1cccc(N2CCCC2=O)c1	89.4	98.6	87.7	94.7	82.6	.	.	.	.	.	.
C=C1CCN([C@@H](C)C(=O)OCc2cccc(C)c2)S(=O)(=O)c2ccccc21	97.9	98.0	153.4*	91.5	124.9	99.0	98.2	99.6	98.4	97.4	.
COc1ccccc1[C@@]1(C)ON(c2ccccc2C(F)(F)F)C1=O	87.9	92.5	155.4*	77.5	85.2	140.4	118.1	103.6	127.8	105.0	0.3
COc1ccccc1CNC(=O)C1CC(c2ccccc2[N+](=O)[O-])=NO1 (stereo not given)	94.9	101.5	105.5	90.1	91.7	.	.	.	.	.	.
Cc1cccc(N2CC(C(=O)Nc3ccccc3N3CCOCC3)CC2=O)c1C (stereo not given)	102.6	99.0	99.1	99.4	94.2	.	.	.	.	.	.
CC1=CN2C(=N)/C(=C/c3ccc([N+](=O)[O-])o3)C(=O)N=C2S1	+	226.2	862.9*	137.6	62.5	+	+	717.6	+	243.1*	.
O=C(/C=C/c1ccccc1)NC(=S)NNC(=O)c1ccco1	104.8	92.7	126.1	95.7	109.8	.	.	.	.	.	.
CCn1c(=O)c(C(C)=O)c(O)c2ccccc21	92.0	91.5	173.6*	79.1	58.3	.	.	.	.	.	-1.71
O=C(/C=C/c1ccc(Br)cc1)NC(=S)NNC(=O)c1ccco1	110.4	100.1	145.9	84.7	137.6	132.7	133.1	99.6	114.2	81.7	1.11
NC(=O)CC12CC3CC(C1)CC(CC(N)=O)(C3)C2	101.2	98.7	101.4	105.1	97.7	.	.	.	.	.	.
COc1ccc(OC)c(S(=O)(=O)ON2C(=O)c3ccccc3C2=O)c1	87.0	101.3	181.6*	78.1	79.7	.	.	.	.	.	17.8
COc1ccc(NC(=O)Cc2ccccc2)cn1	104.6	100.6	110.2	106.8	97.9	.	.	.	.	.	.
CCC(C)(C(=O)NC1CCCC1)N(C(=O)CNC(=O)c1ccccc1)c1c(C)n(C)n(-c2ccccc2)c1=O (stereo not given)	111.0	102.2	93.9	101.3	113.2	.	.	.	.	.	.
CS(=O)(=O)c1nc(-c2cccs2)cc(C(F)(F)F)n1	162.3	88.2	186.4*	124.0	84.3	.	.	.	.	.	0.61
CC(=O)c1cccc(NC(=O)COC(=O)Cn2cnc3ccccc32)c1	101.4	97.6	95.3	100.3	104.4	.	.	.	.	.	.
Cc1ccccc1OCC(=O)NNC(=S)NC(=O)c1ccco1	119.9	113.2	158.5*	113.7	106.5	.	.	.	.	.	0.6
Cc1cc(F)cc(C)c1Cn1cnc2c(cnn2C(C)(C)C)c1=O	93.0	96.3	94.4	96.2	106.5	.	.	.	.	.	.
CCc1ccccc1NC(=O)CN1CCN(C(=O)CN2C(=O)NC3(CCCC3)C2=O)CC1	102.4	100.1	104.2	108.0	96.7	.	.	.	.	.	.
Cc1cc(C(=O)CSc2ccccc2)cc(C)c1O	103.3	104.2	98.5	96.9	97.0	.	.	.	.	.	.
C[C@H](NC(=O)c1ccco1)C(=O)N1CCCC1	91.6	93.1	80.5	85.4	88.5	.	.	.	.	.	.
O=C1c2cccc3c([N+](=O)[O-])ccc(c23)C(=O)N1O	350.2*	147.8	227.9*	115.8	273.8*	.	.	.	.	.	20.1
CC1CCN(S(=O)(=O)N2CCCC(C(=O)NCc3ccc(F)cc3)C2)CC1 (stereo not given)	147.1	63.2	90.9	17.8	101.2	101.2	101.3	98.0	105.7	99.8	.
SMILES	MEP2-GFP yeast	RPL19A-GFP yeast	LAP4 TOR yeast	AGP1-GFP MLPCN	CIT2-GFP yeast	LAP4-GFP pick2	MEP2 cherry2	RPL19A GFP CP2	CIT2 GFP CP2	AGP1 GFP CP2	Yeast autofluor
Cc1cc(-c2cc(C(=O)Nc3ccccc3)on2)nc(NC2CCCC2)n1	98.6	107.0	116.0	90.6	88.8	109.6	103.2	105.9	100.7	97.5	.
C=C1CCN([C@H](C(=O)OCc2ccc(C)cc2)C(C)C)S(=O)(=O)c2ccccc21	94.9	94.4	106.4	84.6	90.7	.	.	.	.	.	.
C=C(C)[C@@H]1CCC2(C(=O)O)CC[C@]3(C)[C@H](CC[C@@H]4[C@@]5(C)CCC(=O)C(C)(C)[C@@H]5CC[C@]43C)[C@@H]12 (stereo not given in full)	91.3	100.6	109.3	90.1	79.1	.	.	.	.	.	.
O=C(c1ccc([N+](=O)[O-])o1)N1CCN(c2nc3c(F)cc(F)cc3s2)CC1	146.4	60.4	167.4*	79.2	131.1	.	.	.	.	.	9.47
Cc1ccc(C(=O)NNC(=S)NC(=O)c2ccco2)cc1	119.7	92.4	236.7*	106.8	78.4	.	.	.	.	.	1.9
O=C(CSc1ccc(F)cc1)Nc1cccc(S(=O)(=O)N2CCOCC2)c1	102.2	86.8	170.2*	112.2	86.9	102.2	97.8	100.0	107.1	96.6	.
COc1ccc(-c2nnc3c4ccccc4c(C)nn23)cc1	103.7	93.1	83.5	94.1	103.7	.	.	.	.	.	.
